Measurements taken from ChEMBL document CHEMBL3988442, “University of Dundee, Small-Polar-MMV Screening Library” (2021).
The whole screen tested about 48,000 compounds, of which about 13,000 (27%) showed an effect of 50% or more. Some of the results follow.

Test system: Wolbachia pipientis
Assay: Anti-Wolbachia Cell-Based Screen
Assay type: functional
Design: scale not given: in the data most compounds retested in dose-response had high values
Details: 5 µM

Row | SMILES | Percent Effect
1 | O=C(Cc1ccccc1O)Nc1ccc(N2CCCC2)nc1 | 0.2058%
2 | COc1ccc(NC(=O)N2CCCC2c2ccco2)cc1OC (centres undefined) | 20.26%
3 | CN1CCC(c2nnc(CN3CCC(O)CC3)n2C)CC1 | -6.188%
4 | CC(C(=O)N1CCc2ccccc21)N1CCc2cncnc2C1 (centres undefined) | 1.414%
5 | CNC(=O)c1cnc(/C=C/c2cc(OC)c(O)c(OC)c2)s1 | -7.095%
6 | CCc1cccc(OCCn2cccc(C#N)c2=O)c1 | -12.24%
7 | CN(c1ccc(CNC(=O)c2c[nH]c(=O)c(Cl)c2)cc1)C1CCCCC1 | 0.5041%
8 | CSc1ncccc1C(=O)NCc1ccc(CS(=O)(=O)NC(C)C)cc1 | 2.17%
9 | CN(Cc1noc(C(C)(C)C)n1)CC1CCN(CCO)CC1 | -10.5%
10 | CCN1CCCC(C)(C(=O)NCc2nccn2Cc2ccccc2)C1 (centres undefined) | 105.1%
11 | O=C(c1cc[nH]n1)N1CCc2c(nc(N3CCCCC3)[nH]c2=O)C1 | 120.1%
12 | Cc1cnn(CC2CN(CCS(=O)(=O)c3ccccc3)CCO2)c1 (centres undefined) | 5.078%
13 | CC(CNS(=O)(=O)c1cccc(Cl)c1)N1CCN(C)CC1 (centres undefined) | 3.313%
14 | COCCC(=O)N1CCC(c2cncc(Oc3cccnc3)n2)CC1 | 116.7%
15 | CCC(CC)NC(=O)Cn1nc(C)nc1-c1ccccc1 | 0.4964%
16 | CCc1[nH]c2c(CNc3cncc(C(=O)OC)n3)cc(C)cc2c1C | 11.12%
17 | Cc1noc(C)c1CCCNC(=O)C1CCCN(C(=O)C2CC2)C1 (centres undefined) | -0.7156%
18 | CCOc1ccc(Cl)c(C(=O)N2CCN(CC(C)(C)O)CC2)n1 | 117.3%
19 | CS(=O)(=O)N1C[C@@H](C(=O)Nc2cnccn2)C[C@H]2OCC[C@H]21 | -10.64%
20 | Cc1cccc(C)c1OC1CN(Cc2cnc(-c3ccco3)nc2)C1 | -6.327%
21 | Cc1nc2cc(C(=O)N3CCCC(n4ccnc4)C3)ccc2n1C (centres undefined) | 116.9%
22 | Cn1nc(COCC2CC2)c2c1CCN(Cc1cccs1)C2.O=C(O)C(F)(F)F | 99.16%
23 | COC[C@@H]1CC[C@H]2[C@H](CCN2S(=O)(=O)c2cccc(C)c2)O1 | 4.659%
24 | CCCN1C[C@H]2CC[C@@H]1CN(c1nnc(C(C)C)s1)C2 | 100.1%
25 | Cc1cc(Cl)ccc1NCc1cnn(C2CCS(=O)(=O)C2)c1 (centres undefined) | 23.97%
26 | O=C(Cc1cccs1)N1C[C@@H]2CN(Cc3ccoc3)CCO[C@@H]2C1.O=C(O)C(F)(F)F | -6.419%
27 | c1cncc(O[C@H]2COCCN(Cc3c[nH]c4ccccc34)C2)c1 | 0.3938%
28 | Cn1ccnc1C(=O)N1CCC(Cn2cc(-c3ccsc3)nn2)CC1 | 0.3036%
29 | C=Cn1ncc(CN2C[C@@H]3CCCN3C[C@@H]2Cc2ccccc2)c1C | -5.258%
